# BAZ2B inh = BAZ2B (human) inhibition; Potency, µM (series often up to 114 µM), for inactives: at the top dose activity change, negative = inhibition, actives largely listed as inhibitors; AlphaScreen BAZ2B-H3K14Ac peptide displacement; 360,000 compounds, 4.4% hits; Q9UIF8; AID 504333; also: % is scaled to controls: 0 for no effect and ±100 for the full control effect; nearly all actives have a fitted effect of over 60% in size
# Target sequence (Q9UIF8 whole entry, looked up): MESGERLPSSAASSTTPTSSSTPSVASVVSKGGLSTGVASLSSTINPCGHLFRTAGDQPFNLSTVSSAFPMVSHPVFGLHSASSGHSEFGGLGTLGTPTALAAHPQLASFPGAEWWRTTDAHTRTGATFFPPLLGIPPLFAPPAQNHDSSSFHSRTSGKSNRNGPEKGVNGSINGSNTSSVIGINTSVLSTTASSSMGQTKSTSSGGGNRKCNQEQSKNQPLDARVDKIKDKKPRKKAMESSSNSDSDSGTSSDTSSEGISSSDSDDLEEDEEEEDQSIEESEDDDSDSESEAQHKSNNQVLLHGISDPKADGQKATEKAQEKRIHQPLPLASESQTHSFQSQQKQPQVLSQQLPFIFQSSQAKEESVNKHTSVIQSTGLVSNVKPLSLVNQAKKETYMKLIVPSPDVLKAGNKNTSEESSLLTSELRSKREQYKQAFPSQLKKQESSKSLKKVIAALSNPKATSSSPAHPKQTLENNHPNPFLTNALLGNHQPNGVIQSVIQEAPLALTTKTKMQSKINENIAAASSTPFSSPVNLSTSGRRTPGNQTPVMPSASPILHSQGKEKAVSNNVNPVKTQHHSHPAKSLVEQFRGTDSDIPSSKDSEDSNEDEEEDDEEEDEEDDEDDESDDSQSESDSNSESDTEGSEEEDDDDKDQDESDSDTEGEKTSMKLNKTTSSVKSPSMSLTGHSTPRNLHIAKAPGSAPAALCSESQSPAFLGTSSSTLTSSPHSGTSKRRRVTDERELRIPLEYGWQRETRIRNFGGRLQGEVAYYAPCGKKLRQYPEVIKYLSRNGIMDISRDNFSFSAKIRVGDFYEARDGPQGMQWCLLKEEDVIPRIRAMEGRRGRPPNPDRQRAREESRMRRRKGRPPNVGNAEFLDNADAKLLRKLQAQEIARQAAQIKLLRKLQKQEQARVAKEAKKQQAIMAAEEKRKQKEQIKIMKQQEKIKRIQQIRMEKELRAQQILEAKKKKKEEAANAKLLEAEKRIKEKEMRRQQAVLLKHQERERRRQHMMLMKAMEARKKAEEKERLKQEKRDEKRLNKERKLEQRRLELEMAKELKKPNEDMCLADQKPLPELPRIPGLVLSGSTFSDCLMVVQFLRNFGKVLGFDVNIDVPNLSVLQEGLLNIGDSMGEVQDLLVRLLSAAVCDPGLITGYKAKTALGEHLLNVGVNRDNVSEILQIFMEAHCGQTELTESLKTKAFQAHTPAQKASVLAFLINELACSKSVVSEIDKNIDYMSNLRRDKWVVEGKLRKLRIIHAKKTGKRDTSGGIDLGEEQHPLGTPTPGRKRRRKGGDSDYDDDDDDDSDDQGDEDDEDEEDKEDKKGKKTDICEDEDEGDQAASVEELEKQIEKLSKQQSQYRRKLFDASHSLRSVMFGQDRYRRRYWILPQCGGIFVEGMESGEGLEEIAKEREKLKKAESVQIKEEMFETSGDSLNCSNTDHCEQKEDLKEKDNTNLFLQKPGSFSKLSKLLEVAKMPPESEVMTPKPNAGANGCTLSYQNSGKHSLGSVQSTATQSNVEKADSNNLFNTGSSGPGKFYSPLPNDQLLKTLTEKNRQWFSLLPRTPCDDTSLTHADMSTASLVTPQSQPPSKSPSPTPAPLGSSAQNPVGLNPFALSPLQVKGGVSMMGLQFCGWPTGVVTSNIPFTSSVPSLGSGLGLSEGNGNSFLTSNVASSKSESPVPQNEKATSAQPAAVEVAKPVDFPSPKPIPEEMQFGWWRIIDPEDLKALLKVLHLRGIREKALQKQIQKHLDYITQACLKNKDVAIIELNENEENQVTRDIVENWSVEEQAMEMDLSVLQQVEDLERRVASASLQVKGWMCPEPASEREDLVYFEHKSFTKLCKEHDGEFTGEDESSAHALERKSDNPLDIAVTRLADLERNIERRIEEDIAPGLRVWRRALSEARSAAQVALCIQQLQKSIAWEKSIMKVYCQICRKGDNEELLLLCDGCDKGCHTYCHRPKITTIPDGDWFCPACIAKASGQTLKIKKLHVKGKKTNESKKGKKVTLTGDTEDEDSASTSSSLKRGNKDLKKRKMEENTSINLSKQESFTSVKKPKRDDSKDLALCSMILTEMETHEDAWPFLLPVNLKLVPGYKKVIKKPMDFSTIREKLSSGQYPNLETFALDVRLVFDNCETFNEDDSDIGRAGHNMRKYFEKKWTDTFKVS
#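 BAZ2B 50 nM plus b-H3(5-23)K14Ac 50 nM, PBS pH 7.4/0.01% Tween-20, 30 min RT; compound added (max 110 uM), 30 min RT; streptavidin donor/Ni-chelate acceptor beads 10 ug/mL final, 20 min dark; AlphaScreen read.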
# Sfp PPTase inh = Sfp phosphopantetheinyl transferase inhibition. Q9F4F7. Biochemical Sfp PPTase activity, qHTS. Potency, µM, for inactives: largest response in the series, negative = inhibition, usual class: inhibitors. 310,000 compounds, 3.5% hits. AID 1490;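 also: the enzyme is Sfp with the accession as filed and its product quenches rhodamine fluorescence; 0% = enzyme reaction without inhibitor and -100% = no enzyme wells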
#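 Buffer: 50 mM Hepes-Na pH 7.6, 10 mM MgCl2, 0.01% Nonidet P-40, 0.01% BSA. Enzyme 15 nM, pre-exposed to compound 15 min; substrates then added and fluorescence change tracked over 30 min.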
# HP1b binding inh = blocks HP1-beta chromodomain binding to methylated histone tails. P83916. AlphaScreen HP1-beta / biotin-H3K9me3 peptide binding. Potency, µM (series often up to 114 µM), inactives show top-dose activity change, negative = inhibition, usual class: inhibitors. 390,000 compounds, 0.56% hits. AID 540317; also: nearly all actives have a fitted effect of over 70% in size
#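 Compound inhibition of the preformed complex between 50 nM HP1-beta and 50 nM biotinylated H3K9me3 peptide was read by AlphaScreen. Buffer was PBS pH 7.4 with 0.01% Tween-20. Incubations ran 30 min at room temperature, with 10 ug/mL donor/acceptor beads.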
# PLK1 PBD block = blocks phosphopeptide binding to human PLK1 polo-box domain; P53350; Plk1 PBD binding of FITC phosphopeptide, fluorescence polarization; Potency, µM, inactives show max response, negative = inhibition, hits mostly inhibitors; 360,000 compounds, 2.8% hits; AID 720504; also: series mostly up to about 57 µM; % is scaled to controls: 0 for no effect and ±100 for the full control effect; nearly all actives have a fitted effect of over 65% in size
# G9a inh = inhibitors of human histone lysine methyltransferase G9a; Q96KQ7; G9a H3K9 monomethylation, AlphaScreen, 2 h; Potency, µM (highest dose often 102 µM), for inactives: at the highest dose activity, negative = inhibition, hits mostly inhibitors; 350,000 compounds, 8.8% hits; also: % is scaled to controls: 0 for no effect and ±100 for the full control effect; nearly all actives have a fitted effect of over 75% in size
#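 Step 1: enzyme (final 20 nM) with compound, 15 min RT. Step 2: substrate peptide 500 nM and SAM 20 uM, 2 h RT. Step 3: anti-H3K9me1 antibody and AlphaScreen beads, 10 min, then plate read.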
# JMJD2A Tudor inh = JMJD2A Tudor domain (human) inhibition; O75164; AlphaScreen JMJD2A-Tudor / H3K4me3 peptide binding; Potency, µM (titrated, usually from 114 µM), for the others: at the highest dose activity change, negative = inhibition, most hits filed as inhibitors; 390,000 compounds, 4.4% hits; AID 504339; also: % is scaled to controls: 0 for no effect and ±100 for the full control effect; nearly all actives have a fitted effect of over 50% in size
# Active calls of the source: *; ? = inconclusive; · = not tested or not shown; [ ] = dose if it differs, or a comment. Shown are actives, neighbours in structure and some others; about 12% of the full set was active somewhere. Calls follow the shape of the dose curve; as a rule, active = well fitted curve in the direction sought with a large enough effect; inconclusive = small, poorly fitted or top-dose-only effect, or another doubt; inactive = no such curve, though single readings can be large; an effect the other way counts as inactive or inconclusive. Potency is read from the fitted curve at half-maximal effect.
SMILES,BAZ2B inh,Sfp PPTase inh,HP1b binding inh,PLK1 PBD block,G9a inh,JMJD2A Tudor inh
COC(=O)C[C@H]1CC[C@@H](NC(=O)c2ccncc2)[C@@H](CO)O1,·,·,·,-16.5%,·,·
COc1ccc(N2C(=O)C(Cl)=C(Nc3c(C)n(C)n(-c4ccccc4)c3=O)C2=O)cc1,?,44.7µM*,16.5%,23.8µM*,8.91µM*,?
Cc1oc(-c2ccccc2Cl)nc1CS(=O)(=O)CC(=O)NCc1ccc(F)cc1,-5.0%,·,34.1%,·,5.4%[59 µM],-6.0%
O=C1c2ccccc2NC(c2ccco2)N1O (stereo not given),-7.1%,-6.8%,51.5%,-8.5%,?,-17.6%
COc1cc(CCc2ccccc2)c(C(=O)O)c(O)c1C/C=C(/C)CCC=C(C)C,·,·,17.0%,23.8µM*,·,79.4µM*
C#CCOCCOCCOCCNc1nc(N2CCN(C(=O)[C@H](CC(N)=O)n3cc([C@@H](N)C(C)C)nn3)CC2)nc(N2CCN(C(=O)[C@H](CC(N)=O)n3cc([C@@H](N)C(C)C)nn3)CC2)n1,·,·,36.6%,-1.7%,·,25.1µM*
COC(=O)CCC(=O)OC1(C)C(=O)C=C2C=C(C3CC3)N(CCCCO)C=C2C1=O (stereo not given),-15.4%,2.1%,2.5%,-19.5%,28.8%[59 µM],-14.6%
CN1C(=O)Cc2cc(S(=O)(=O)Nc3ccc(N4CCOCC4)cc3)ccc21,-19.8%,2.3%,7.5%,-0.3%,79.4µM*,-15.8%
CCCCNc1ncnc2c1nnn2C,-6.3%,·,-15.2%,·,-7.4%[59 µM],-14.9%
CCN1CCN(CC(O)COC(c2ccccc2)c2ccccc2C)CC1 (stereo not given),22.4µM*,?,?,-9.3%,3.16µM*,5.62µM*
Cc1ccc(S(=O)(=O)N2[C@@H](c3ccc(C(C)(C)C)cc3)C(C(=O)O)=CC[C@H]2c2ccc(C(C)C)cc2)cc1,·,·,8.5%,16.8µM*,·,79.4µM*
O=C(C1CCCCN1S(=O)(=O)c1ccccc1[N+](=O)[O-])N1CCCCC1 (stereo not given),1.0%,17.2%,38.5%,-18.3%,6.6%,-7.1%
COc1ccccc1-c1nn(CCC(=O)Nc2cccc(C(C)=O)c2)c2nc(C)cc(C)c12,-17.8%,·,27.0%,·,-0.4%[59 µM],-9.1%
CC(C)Cc1cc(C(=O)Nc2sc3c(c2C#N)CCC3)no1,5.1%,56.2µM*,5.0%,23.8µM*,44.7µM*,-4.1%
COc1cc(OC)c(C(=O)NCc2nc(-c3ccccc3)no2)cc1OC,-4.6%,·,2.0%,·,4.6%[59 µM],-24.7%
CC(C)NCC(O)COCCOc1ccc(Br)cc1 (stereo not given),5.6%,26.4%,21.4%,-0.1%,-7.9%[59 µM],-9.0%
N#C/C(=C\c1cccs1)C(=O)NCc1cccnc1,-3.3%,10.7%,43.9%,-7.0%,15.6%,-1.7%
CCN(C(=O)C(C)N1C(=O)/C(=C/c2ccco2)SC1=S)C1CCS(=O)(=O)C1 (stereo not given),44.7µM*,15.8µM*,?,18.9µM*,20µM*,56.2µM*
Cc1cccc(OCc2nnc(N)s2)c1,6.6%,6.1%,-10.1%,26.7µM*,-7.2%[59 µM],?
CCCCCCN(C(=O)CCCCCN1C(=O)NC(C2CC2)C(C(=O)OCc2ccccc2)=C1C)C(C(=O)NCCCC)c1ccc(OCC(=O)OC)c(C(=O)OC)c1 (stereo not given),·,9.6%,·,·,·,·
Cc1c(Cl)ccc2c1NC(=O)[C@]21N[C@@H](CCC(N)=O)[C@H]2C(=O)N(c3ccc(F)cc3)C(=O)[C@H]21,2.8%,-9.8%,47.0%,-3.2%,14.1µM*,-7.9%
COc1ccc(-c2csc3ncnc(N4CCN(c5ccc(OC)cc5)CC4)c23)cc1,10µM*,-5.6%,?,1.0%,·,31.6µM*
Cc1ccccc1Nc1c(-c2ccc(N3CCOCC3)cc2)nc2ccccn12,17.8µM*,·,?,·,15.8µM*,28.2µM*
CC(C)c1ccc(Nc2nnns2)cc1,-12.5%,20µM*,?,26.7µM*,10µM*,?
CC(C)(CC(=O)O)CC(=O)NCc1c(Cl)cccc1Sc1ccc(Cl)cc1,-2.5%,12.2%,52.0%,4.3%,-2.0%,-0.7%
SMILES,BAZ2B inh,Sfp PPTase inh,HP1b binding inh,PLK1 PBD block,G9a inh,JMJD2A Tudor inh
COc1ccc(S(=O)(=O)N/N=C(/C)c2ccncc2)c(OC)c1,-3.0%,4.6%,54.7%,?,25.1µM*,2.3%
CC(=O)c1ccc(-n2c(CCC(=O)O)ccc2-c2ccc(Cl)cc2)cc1,?,2.0%,-3.8%,-5.5%,39.8µM*,-30.6%
O=C(Nc1cccc(F)c1)N1CC2(CCN(C(=O)c3ccco3)CC2)C1,·,-12.7%,·,·,0.7%[12.7 µM],·
COc1ccc2[nH]c(-c3ccc(C)cc3)cc(=O)c2c1,7.3%,11.7%,38.9%,2.2%,79.4µM*,-15.1%
CC1=C(C(=O)N(C)C)CC(CC(=O)NCCCCc2ccccc2)C(=O)N1CCCN1CCCC1=O (stereo not given),·,·,·,-11.0%,·,·
CCCn1c(N)c(N(CCOC)C(=O)c2cc(-c3ccco3)nc3ccccc23)c(=O)[nH]c1=O,?,44.7µM*,14.0%,-16.7%,39.8µM*,?
CC(C)NC(=O)c1onc(CSc2ccc(F)c(F)c2)c1C(=O)NC(C)C,·,·,124.4%,-17.1%,·,11.5%
COC(=O)N[C@@H](/C=C/c1ccccc1)/C(C(=O)OC)=C(\C)NCc1ccccc1,·,-8.7%,·,·,·,·
CC(C)NCC(O)COC1CCC(C(C)(C)C)CC1 (stereo not given),9.6%,0.3%,13.6%,21.2µM*,-41.5%,-6.8%[11.4 µM]
C=CCn1c(O)c(N=NC(=S)Nc2ccc(OC)cc2)c2ccccc21,?,-13.2%,?,-0.3%,28.2µM*,?
CS(=O)(=O)ON=C1CCN(S(=O)(=O)c2ccccc2)CC1,0.3%,8.3%,28.0%,3.1%,?,-10.4%
CC(=O)c1ccc(NC(=O)CCc2c(C)nn(-c3ccc(N4CCOCC4)nn3)c2C)cc1,?,21.2%,5.1%,21.2µM*,16.0%[59 µM],?
S=C(Nc1cccc(Cl)c1)NC1CCCCC1,3.6%,9.2%,49.0%,-3.7%,44.1%,-3.8%
O=C(N=Nc1c(O)[nH]c2ccc([N+](=O)[O-])cc12)c1ccccc1Cl,56.2µM*,?,10.5%,?,?,?
O=C(CSc1nc2ccccc2n1S(=O)(=O)c1ccccc1)N1CCCCC1,-6.4%[57.1 µM],7.1%,41.6%,0.4%,70.8µM*,-0.4%

# Bioassay records deposited in PubChem by National Center for Advancing Translational Sciences (NCATS).
